Source: PubChem (Sanford-Burnham Center for Chemical Genomics)
TROY signal inh: inhibitors of TROY-driven NF-kB signaling, primary screen, Q293 LMP1-TROYcd cells, NF-kB luciferase, uHTS | Q293 LMP1-TROYcd NF-kB luciferase reporter, 4 h | inhibition, % at 10 µM | actives 0.98% (n = 360,000) | AID 1347056, 2019;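 active = compounds whose plate-normalised and pattern-corrected inhibition of the luciferase reporter signal at the single screening dose is 50% or more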
CF NFkB inh: inhibitors of PAF-induced NF-kB signaling, primary screen, cell-based, GFP fluorescence, uHTS; KKLEB NF-kB-GFP reporter, GFP fluorescence overnight; actives 0.86% (n = 360,000); inhibition, % at 5 µM;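 active = at least 50% inhibition at 5 µM, scaled per plate between neutral and stimulator controls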;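 also: PAF is a Pseudomonas aeruginosa culture filtrate used as stimulus; plate controls were PAF-stimulated DMSO wells for no effect and unstimulated DMSO wells for full effect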
Peg3 prom inh: Peg3 promoter-driven luciferase inhibitors, primary screen, cell-based, HeLa, luciferase luminescence; HeLa PEG-Prom luciferase reporter, overnight; inhibition, % at 20 µM; actives 1.7% (n = 360,000);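 active = inhibition of at least 50% at 20 µM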
HIF-2a block: HIF-2a reporter inhibitors, primary screen, luminescence, 786-0 RCC cells; 786-0 RCC cells HIF-2a reporter, luciferase luminescence, overnight; inhibition, % at 18.8 µM; actives 0.72% (n = 360,000);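 active = inhibition of the luminescence signal of 40% or more relative to plate controls, in a single-dose primary screen at 18.75 µM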
TWEAK-Fn14 inh: inhibitors of TWEAK-Fn14 signaling, primary screen, luciferase reporter cells, uHTS | inhibition, % at 10 µM | actives 2% (n = 360,000) | TWEAK-stimulated Fn14 reporter cells, luciferase luminescence, 8 h; in the data active = inhibition above about 50%
KKLEB cytotox: cytotoxicity in KKLEB CF airway cells, primary screen, cytotoxicity control for CF NF-kB inhibitor project, cell-based, uHTS, fluorescence assay plates | KKLEB CF airway cells viability, ATPlite luminescence, overnight; hits give low values; cells stimulated with P. aeruginosa culture filtrate | activity change (cytotoxicity), % at 5 µM | actives 0.36% (n = 360,000);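 active = corrected activity change at or below -50% at 5 µM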
Active calls of the source: *; x = no result given. The list is not random: actives were taken first. Their share in the collection is about 4%.

SMILES	TROY signal inh	CF NFkB inh	Peg3 prom inh	HIF-2a block	TWEAK-Fn14 inh	KKLEB cytotox
COc1ccc(-c2cc(CCCC(=O)NCCc3ccccc3)no2)cc1	-32	-9	-150	-142	-12	8
Cc1c(Cc2ccccc2)c(=O)oc2cc(OCC(=O)NCC3CCC(C(=O)O)CC3)ccc12 (stereo not given)	-11	-2	5	5	-2	11
COc1cccc(/C=C2\CCc3ccccc3C2=O)c1	25	5	-175	-257	61*	-39
COC(=O)c1cc(NC(=O)CN(C)Cc2ccccc2)cc(C(=O)OC)c1	14	-16	4	11	86*	-2
CC(C)C[C@@H](CN1CCC[C@H]1CN1C(=O)C(=O)NC[C@@H]1Cc1ccccc1)N1C[C@H](Cc2ccc(O)cc2)N(CC2CCCCC2)C(=O)C1=O	-3	x	x	-1	28	x
CC(C)N1CCc2c(sc(NC(=O)Cc3ccccc3)c2C(N)=O)C1	-3	-19	11	-17	10	-1
CCOc1ccc(-c2nnc(-c3ccccc3)o2)cc1	34	-2	-45	-31	81*	-14
CCOC(=O)C1(C(N)=O)OC1(c1ccc(Cl)cc1)c1ccccc1Cl (stereo not given)	-9	-9	69*	-1	21	10
Cc1c(Br)c([N+](=O)[O-])nn1CC(=O)N1CCN(C23CC4CC(CC(C4)C2)C3)CC1	-5	-9	12	10	2	7
Cc1nn(CCc2nn[nH]n2)c2nc(-c3ccc(C4CCCCC4)cc3)cc(C(F)(F)F)c12	56*	76*	24	12	26	-57*
Cc1ccc(C)c(OCC(O)CN2CCN(CCN3C(=O)c4cccc5cccc(c45)C3=O)CC2)c1 (stereo not given)	-6	-29	89*	-9	-26	-23
CN(C)CCn1cnc2c(c1=N)C(c1ccccc1)c1ccc3ccccc3c1O2 (stereo not given)	-48	10	109*	-9	-24	-10
O=C(Nc1cccc(Br)c1)c1ccc(CSc2ccccc2)cc1	-48	-9	-70	-103	-1	-4
COc1ccc(/C=C2\CCc3ccccc3C2=O)cc1OC	-45	26	-153	-152	14	-15
CNC(=S)Nc1ccc([N+](=O)[O-])c(C)c1	-26	17	-33	-35	68*	-13
CC(=O)c1ccc(NS(=O)(=O)c2cccc(C(=O)Nc3ccccc3C(=O)O)c2)cc1	13	-6	12	5	82*	-3
Clc1ccccc1-c1cc2nc(NCc3ccco3)ccn2n1	-44	-20	-262	-415	-16	8
COc1ccc(-c2n[nH]c(C)c2-c2ccc(Cl)cc2)c(O)c1OC	42	-8	72*	15	55*	-26
COCCN(CC(=O)Nc1cccc(C)c1C)C(=O)c1oc2c(Cl)cccc2c1C	4	-10	52*	18	-4	-7
O=C(CCl)Nc1c(C(=O)Nc2ccc3c(c2)OCCO3)oc2ccccc12	24	20	98*	-52	35	-31
Cn1c(SCC(=O)NNC(=O)c2ccccc2)nnc1C(F)(F)F	-10	0	1	-2	8	10
Cc1cc(NC(=O)c2cccs2)ncc1NC(=O)C(C)(C)C	51*	-1	-147	-80	47	-4
CC(=O)Nc1c(Br)cc2c(c1Br)C(=O)c1ccccc1-2	-6	0	-5	-18	27	-6
Cc1ccc(CNC(=O)c2ccc3c(c2)NC(=O)C(N2CCOCC2)S3)cc1 (stereo not given)	2	19	13	10	15	-14
CCOC(=O)C1=CCN(S(=O)(=O)c2ccccc2Cl)C1c1cccc(Br)c1 (stereo not given)	17	15	36	14	21	-20
SMILES	TROY signal inh	CF NFkB inh	Peg3 prom inh	HIF-2a block	TWEAK-Fn14 inh	KKLEB cytotox
COc1ccccc1-n1cc(-c2ccccc2)c2c(=S)nc[nH]c21	23	12	33	22	27	-16
COc1ccc([N+](=O)[O-])cc1COc1ccc2c(-c3ccccc3)cc(=O)oc2c1	-3	67*	16	17	-49	-52*
OCCN(CCO)CC(O)COc1ccc(C23CC4CC(CC(C4)C2)C3)cc1 (stereo not given)	47	20	24	89*	77*	-10
COc1ccc(CCNC(=O)CCCn2c(=S)[nH]c3ccsc3c2=O)cc1OC	-15	2	-4	16	-4	-4
C[C@@H]1CN([C@@H](C)CO)S(=O)(=O)c2ccc(Br)cc2O[C@H]1CN(C)C(=O)Nc1ccc(C(F)(F)F)cc1	-4	-13	53*	-13	8	-25
C/C(=C\c1ccc(C(=O)O)cc1)c1ccc2c(c1)C(C)(C)CCC2(C)C	32	91*	1	31	12	-9
COCc1ccccc1C1=CC(=O)C[C@H](c2ccc(OC)cc2)C1	-15	-7	20	-10	-16	0
C=CCN=C(NC#N)SCc1ccccc1	8	18	14	1	-21	6
COc1ccc(CCNC(=O)c2cc(S(=O)(=O)N3CCOCC3)cn2C)cc1OC	6	0	2	14	10	13
Cc1cc(Cl)c2ccc3ccccc3c2n1	-16	2	-15	13	-3	4
Cc1noc2ncnc(Sc3ccc(Br)cc3)c12	64*	29	99*	0	66*	-5
CC(C)(C)c1ccc(/C=C/C(=O)NC2=NCCS2)cc1	53*	-8	-186	-168	50*	-8
COCCNC(=O)C1(C)CCN(C(=O)c2ccc(OC)c(F)c2)C1 (stereo not given)	1	-11	13	13	2	2
CCC(C)c1ccc(NC(=O)Nc2cccnc2)cc1 (stereo not given)	-36	-37	-304	-272	-36	-16
COc1cc(NS(C)(=O)=O)c(OC)cc1NC(=O)c1ccccc1	-14	1	-7	8	57*	-4
Cc1ccc(S(=O)(=O)N2CCN(c3ccnc4cc(Cl)ccc34)CC2)cc1	31	17	7	18	51*	2
Cc1c(F)cccc1NS(=O)(=O)c1ccc(N2CCCC2=O)cc1	-3	-31	0	6	10	6
O=C(Nc1nc2ccccc2s1)c1ccc(N2CCCCC2)c([N+](=O)[O-])c1	45	3	-118	-87	81*	12
C[C@H](NS(=O)(=O)c1ccc(Cl)cc1)C(=O)OCC(=O)NC(=O)Nc1ccc2c(c1)OCCO2	2	7	-138	-49	64*	-13
Cc1ccc(C(=O)Nc2ncc(Cc3ccc(F)cc3)s2)o1	-9	0	-297	-177	25	-11
Cc1ccc(C(NC(=O)N2CCCCC2)=C(Cl)Cl)cc1F	8	5	53*	0	11	6
